Here are results for 66 compounds from the antibiotic and cytotoxicity screens of Wong et al. (2023).

The whole screen tested about 39,000 compounds, of which about 1,500 (3.8%) were called active. The full list was thinned out, with actives kept by preference.

The assay concerns HSkMC (human skeletal muscle cells). The assay is described as follows: cytotoxicity call (relative viability < 0.9). Particulars: 10 µM.
Turning to `O=C(C[C@H]1CC[C@H](NS(=O)(=O)c2ccccc2)[C@H](CO)O1)NCc1ccncn1`, the cytotoxicity call is “inactive”. As to `Cc1ccc(S(=O)(=O)N(C)C[C@@H]2Oc3c(NC(=O)Nc4ccc(C(F)(F)F)cc4)cccc3C(=O)N([C@H](C)CO)C[C@@H]2C)cc1`, the cytotoxicity call is “inactive”.

Take `C[C@@H]1CN([C@H](C)CO)C(=O)Cc2cc(NS(=O)(=O)c3cn(C)cn3)ccc2O[C@H]1CN(C)S(=O)(=O)c1ccc(F)cc1`: the cytotoxicity call was “inactive”. The value for `C[C@H](CO)N1C[C@H](C)[C@H](CN(C)Cc2ccc(Oc3ccccc3)cc2)Oc2ccc(NC(=O)Nc3ccc4c(c3)OCO4)cc2C1=O` was “inactive”. As for `Cc1ccc(S(=O)(=O)N(C)C[C@H]2Oc3ccc(NC(=O)Nc4ccc(C(F)(F)F)cc4)cc3C(=O)N([C@H](C)CO)C[C@H]2C)cc1`, the cytotoxicity call is “active”. For the compound `Cc1noc(C)c1S(=O)(=O)N(C)C[C@H]1Oc2ccc(NS(=O)(=O)c3ccccc3)cc2C(=O)N([C@@H](C)CO)C[C@H]1C`, the cytotoxicity call was “inactive”. The entry for `O=[N+]([O-])c1ccc(/C=C/CN(C/C=C/c2ccc([N+](=O)[O-])cc2)CCCNS(=O)(=O)c2cccc3cnccc23)cc1` is “inactive”; for `COc1ccc(NC(=O)Nc2ccc3c(c2)C(=O)N([C@@H](C)CO)C[C@H](C)[C@@H](CN(C)Cc2ccc(Cl)c(Cl)c2)OCCCC[C@@H](C)O3)cc1` it is “inactive”; for `C[C@H](CO)N1C[C@H](C)[C@H](CN(C)C(=O)Nc2ccc(C(F)(F)F)cc2)Oc2c(NC(=O)Nc3ccc4c(c3)OCO4)cccc2C1=O` it is “inactive”. The value for `COc1ccc2nc3cc(Cl)ccc3c(Nc3cc(CN4CCCC4)c(O)c(CN4CCCC4)c3)c2n1.O=P(O)(O)O.O=P(O)(O)O.O=P(O)(O)O.O=P(O)(O)O` was “inactive”. The entry for `C[C@H]1CN([C@@H](C)CO)S(=O)(=O)c2ccc(C#Cc3ccc(F)cc3)cc2O[C@@H]1CN(C)C(=O)c1ccccn1` is “inactive”; for `Cc1ccc(S(=O)(=O)Nc2ccc3c(c2)C(=O)N([C@@H](C)CO)C[C@H](C)[C@H](CN(C)Cc2ccc(C(=O)O)cc2)OCCCC[C@@H](C)O3)cc1` it is “inactive”; for `C[C@@H]1CCCCO[C@H](CN(C)Cc2ccncc2)[C@@H](C)CN([C@@H](C)CO)C(=O)c2cc(NC(=O)Nc3ccccc3)ccc2O1` it is “inactive”. On to `CCOCCCNc1nc2c([nH]1)c(=O)n(C)c(=O)n2C`, for which the cytotoxicity call is “inactive”.

Turning to `CN(C)C(=O)c1cccc(-c2ccc3n(c2=O)C[C@H]2[C@H](CO)[C@@H](C(=O)NCC4CC4)N[C@@H]32)c1`, the cytotoxicity call is “inactive”. `COC[C@H]1CNN1C(=O)Nc1c(C)noc1C`: the cytotoxicity call is “inactive”. The entry for `Cc1noc(C)c1S(=O)(=O)N(C)C[C@H]1Oc2ccc(NC(=O)C3CCCCC3)cc2CC(=O)N([C@H](C)CO)C[C@@H]1C` is “inactive”. The entry for `C[C@H](CO)N1C[C@H](C)[C@@H](CN(C)Cc2ccc(-c3ccccc3)cc2)Oc2ccc(NS(=O)(=O)c3ccccc3)cc2C1=O` is “inactive”; for `C[C@H](CO)N1C[C@H](C)[C@@H](CN(C)C(=O)Nc2cccc3ccccc23)OCCCC[C@H](C)Oc2ccc(NC(=O)NC3CCCCC3)cc2C1=O` it is “active”; for `Cc1ccc(S(=O)(=O)Nc2ccc3c(c2)C(=O)N([C@H](C)CO)C[C@@H](C)[C@H](CN(C)S(=O)(=O)c2ccc(F)cc2)OCCCC[C@@H](C)O3)cc1` it is “inactive”. Consider `Nc1ncnc2c1ncn2[C@@H]1O[C@H](CO)[C@@H](O)[C@H]1O`, for which the cytotoxicity call is “inactive”. The value for `COc1ccc(NC(=O)Nc2ccc3c(c2)C(=O)N([C@@H](C)CO)C[C@H](C)[C@H](CN(C)Cc2ccc(C(F)(F)F)cc2)O3)cc1` was “inactive”.

As to `C[C@H]1CN([C@@H](C)CO)C(=O)Cc2cc(NC(=O)Nc3ccc(C(F)(F)F)cc3)ccc2O[C@@H]1CN(C)Cc1ccc(Cl)c(Cl)c1`, the cytotoxicity call is “inactive”. The value for `C[C@@H]1CCCCO[C@@H](CN(C)S(C)(=O)=O)[C@@H](C)CN([C@H](C)CO)C(=O)c2cc(NC(=O)CCCN(C)C)ccc2O1` was “inactive”. The value for `C[C@H](CO)N1C[C@H](C)[C@H](CN(C)Cc2ccc(-c3ccccc3)cc2)Oc2ccc(NS(=O)(=O)c3ccccc3)cc2C1=O` was “inactive”. Consider `CCCc1cc(-c2nc(-c3ccc(C)cc3)cs2)ccn1`, for which the cytotoxicity call is “inactive”.

With `C[C@@H]1CN([C@@H](C)CO)C(=O)c2cc(NC(=O)C3CCCCC3)ccc2O[C@@H](C)CCCCO[C@@H]1CN(C)C(=O)Nc1cccc2ccccc12`, the cytotoxicity call was “inactive”.

As for `C[C@@H]1CN([C@H](C)CO)C(=O)c2cc(NC(=O)Nc3ccc(C(F)(F)F)cc3)ccc2O[C@@H](C)CCCCO[C@@H]1CN(C)Cc1ccncc1`, the cytotoxicity call is “active”. The entry for `C[C@@H]1CCCCO[C@H](CN(C)Cc2ccc(C(F)(F)F)cc2)[C@@H](C)CN([C@@H](C)CO)C(=O)c2cc(NS(=O)(=O)c3ccc(Cl)cc3)ccc2O1` is “active”; for `C[C@H](CO)N1C[C@H](C)[C@H](CN(C)C(=O)Nc2ccc(C(F)(F)F)cc2)Oc2c(NC(=O)Nc3ccccc3)cccc2C1=O` it is “inactive”; for `Cc1noc(C)c1S(=O)(=O)N(C)C[C@H]1Oc2ccc(NS(C)(=O)=O)cc2CC(=O)N([C@@H](C)CO)C[C@H]1C` it is “inactive”. `C[C@@H]1CN([C@H](C)CO)C(=O)c2cc(NS(=O)(=O)c3cccs3)ccc2O[C@@H](C)CCCCO[C@@H]1CN(C)C(=O)c1ccccc1`: the cytotoxicity call was “inactive”. The value for `CCSc1cccc2cccnc12` was “inactive”. The entry for `C[C@H]1CN([C@@H](C)CO)C(=O)c2c(c3ccccc3n2C)-c2ccccc2CO[C@H]1CN(C)C(=O)Nc1ccc(-c2ccccc2)cc1` is “inactive”; for `COc1cccc(S(=O)(=O)Nc2ccc3c(c2)[C@@H]2C[C@H](CC(=O)N4CCCCC4)O[C@H](CO)[C@@H]2O3)c1` it is “inactive”; for `CN(c1ncccc1CNc1nc(Nc2ccc3c(c2)CC(=O)N3)ncc1C(F)(F)F)S(C)(=O)=O` it is “active”. The entry for `CNC(=O)C[C@@H]1CC[C@@H]2[C@H](COc3ccc(NC(=O)c4ccc(C(F)(F)F)cc4)cc3C(=O)N2C)O1` is “inactive”; for `Cc1noc(C)c1S(=O)(=O)Nc1ccc2c(c1)C(=O)N([C@H](C)CO)C[C@@H](C)[C@@H](CN(C)Cc1ccc(C(F)(F)F)cc1)OCCCC[C@H](C)O2` it is “inactive”; for `C[C@@H]1CN([C@H](C)CO)C(=O)c2cccc(NC(=O)Nc3ccc(C(F)(F)F)cc3)c2O[C@@H]1CN(C)C(=O)Nc1ccc(F)cc1` it is “inactive”. With `Cc1ccc(S(=O)(=O)Nc2ccc3c(c2)C(=O)N([C@@H](C)CO)C[C@H](C)[C@@H](CN(C)Cc2ccc(Cl)c(Cl)c2)OCCCC[C@H](C)O3)cc1`, the cytotoxicity call is “active”. The value for `CN1C(=O)c2cc(NC(=O)c3ccc(C(F)(F)F)cc3)ccc2OC[C@@H]2O[C@@H](CC(=O)NC3Cc4ccccc4C3)CC[C@H]21` was “active”. The value for `COc1ccc(C#Cc2ccc([C@@H]3[C@@H](CO)N4CCCCN(S(=O)(=O)c5cn(C)cn5)C[C@@H]34)cc2)cc1` was “active”; that for `Cc1cn(-c2cc(NC(=O)c3ccc(C)c(Nc4nccc(-c5cnccn5)n4)c3)cc(C(F)(F)F)c2)cn1` was “active”. The entry for `N#C[C@H]1NCc2cnnn2Cc2ccccc21` is “inactive”.

For the compound `C[C@H](CO)N1C[C@H](C)[C@H](CN(C)Cc2cccc(C(F)(F)F)c2)Oc2ncc(-c3cccc(F)c3)cc2C1=O`, the cytotoxicity call is “inactive”. The value for `C[C@@H]1CCCCO[C@@H](CN(C)C(=O)Nc2cccc3ccccc23)[C@H](C)CN([C@H](C)CO)C(=O)c2cc(NS(=O)(=O)c3cn(C)cn3)ccc2O1` was “inactive”. Turning to `COCC(=O)N1C[C@@H](C)[C@@H](OC)CN(C)C(=O)c2ccc(NC(=O)c3ccc(OC)cc3)cc2OC[C@@H]1C`, the cytotoxicity call was “inactive”. The entry for `Cc1noc(C)c1S(=O)(=O)Nc1ccc2c(c1)C(=O)N([C@H](C)CO)C[C@H](C)[C@@H](CN(C)Cc1ccc(C(F)(F)F)cc1)OCCCC[C@@H](C)O2` is “inactive”; for `C[C@H](CO)N1C[C@H](C)[C@@H](CN(C)S(=O)(=O)c2cn(C)cn2)Oc2c(NC(=O)CCC(F)(F)F)cccc2C1=O` it is “inactive”. In the case of `Cn1cnc(S(=O)(=O)N2C[C@H](O)COC[C@@H]3O[C@H](CC(=O)NCc4cc(F)cc(F)c4)CC[C@H]32)c1`, the cytotoxicity call was “inactive”. The value for `COc1ccc(S(=O)(=O)N(C)C[C@H]2Oc3ccc(NC(=O)C4CC4)cc3CC(=O)N([C@H](C)CO)C[C@@H]2C)cc1` was “inactive”; that for `COc1cccc(S(=O)(=O)Nc2ccc3c(c2)[C@H]2C[C@H](CC(=O)NCCc4ccccc4)O[C@H](CO)[C@H]2O3)c1` was “inactive”.

Take `C[C@@H]1CCCCO[C@H](CN(C)Cc2ccccc2)[C@@H](C)CN([C@@H](C)CO)C(=O)c2cc(NC(=O)CCC(F)(F)F)ccc2O1`: the cytotoxicity call was “inactive”. The entry for `COc1ccc(NC(=O)Nc2ccc3c(c2)CC(=O)N([C@@H](C)CO)C[C@@H](C)[C@H](CN(C)Cc2ccc(Oc4ccccc4)cc2)O3)cc1` is “active”; for `COCC#Cc1ccc2c(c1)O[C@H](CN(C)S(=O)(=O)c1ccc(F)cc1)[C@@H](C)CN([C@@H](C)CO)S2(=O)=O` it is “inactive”; for `C[C@H]1CN([C@@H](C)CO)C(=O)c2cccc(NC(=O)Nc3ccc4c(c3)OCO4)c2O[C@H]1CN(C)Cc1ccc(Oc2ccccc2)cc1` it is “inactive”.

As for `CN1C[C@H](O)COC[C@@H]2O[C@@H](CC(=O)N3CCN(c4ccccc4)CC3)CC[C@H]21`, the cytotoxicity call is “inactive”.

On to `C[C@@H]1CCCCO[C@@H](CN(C)Cc2ccc(Cl)c(Cl)c2)[C@@H](C)CN([C@H](C)CO)C(=O)c2cc(NS(=O)(=O)c3ccc(Cl)cc3)ccc2O1`, for which the cytotoxicity call was “inactive”.

On to `C[C@H]1CN([C@@H](C)CO)C(=O)c2cccc(NC(=O)Nc3ccccc3)c2O[C@@H]1CN(C)Cc1ccc(Oc2ccccc2)cc1`, for which the cytotoxicity call is “active”. With `C[C@@H]1CN([C@@H](C)CO)C(=O)Cc2cc(NC(=O)Nc3ccc4c(c3)OCO4)ccc2O[C@H]1CN(C)Cc1ccc(Oc2ccccc2)cc1`, the cytotoxicity call was “inactive”.

For the compound `C[C@H](NC(=O)C[C@H]1C[C@H]2c3cc(NC(=O)Nc4ccc(C(F)(F)F)cc4)ccc3O[C@H]2[C@H](CO)O1)c1ccccc1`, the cytotoxicity call was “inactive”. With `CS(=O)(=O)N1C[C@H]2C[C@@H](F)[C@@H](O)[C@@H]2C1`, the cytotoxicity call was “inactive”. For the compound `C=CCC[C@@H](Cc1ccc(F)cc1)C(=O)O[C@H](CNC(=O)[C@@H](CC=C)CC(=O)N[C@@H](CO)Cc1ccccc1)c1ccccc1`, the cytotoxicity call was “inactive”. The value for `Cc1noc(C)c1S(=O)(=O)Nc1ccc2c(c1)C(=O)N([C@H](C)CO)C[C@@H](C)[C@@H](CN(C)S(C)(=O)=O)OCCCC[C@H](C)O2` was “inactive”; that for `COc1ccc(C#Cc2ccc3c(c2)[C@@]2(C(=O)N3C(=O)N[C@@H](C)c3ccccc3)[C@H](c3ccc(OCCO)cc3)N3[C@H](c4ccccc4)[C@H](c4ccccc4)OC(=O)[C@H]3[C@@H]2C(=O)O)cc1` was “active”. As to `C[C@@H]1CN([C@H](C)CO)S(=O)(=O)c2ccc(/C=C/c3ccccc3)cc2O[C@@H]1CN(C)C(=O)Nc1cc(F)ccc1F`, the cytotoxicity call is “inactive”.
